The campaign covered roughly 5,500 compounds. About 2,000 (36%) were called active. Another 18% or so got no clear call; they are omitted. The list shows a part of the results. Values without a mark were called inactive. Rule as the data show it: active = normalized growth mostly below about 0.91 (no sharp cut-off); inconclusive = no clear call, values can overlap the other calls; inactive = mostly above about 0.92.

The experiment can be described thus: chemical genetic growth profiling, strain panel (AID 1159580).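 Also: tested at 20 µM; growth read once vehicle control cultures reached saturation at 30 °C; 1 = growth at the plate median or of vehicle wells; lower values mean less growth of the strain.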 The following applies: S. cerevisiae deletion strains, growth OD.
The mark [1] stands for this setting: locus YHR030C, strain SLT2, hits give low values.

As for `Nc1cccc2c1C(=O)c1ccccc1-2`, the normalized growth reads like this: (locus YAL013W, strain DEP1, hits give low values) 0.676 (active); (locus YBR229C, strain ROT2, hits give low values) 0.313 (active); (locus YCL061C, strain MRC1, hits give low values) 0.438 (active); (locus YDL101C, strain DUN1, hits give low values) 0.368 (active); (locus YDR150W, strain NUM1, hits give low values) 0.95; (locus YEL061C, strain CIN8, hits give low values) 0.516 (active). Besides, the normalized growth is, setting by setting: (locus YGR078C, strain PAC10, hits give low values) 0.617 (active); under setting [1], 0.134 (active); (locus YHR087W, strain rtc3, hits give low values) 0.0566 (active); (locus YJR043C, strain POL32, hits give low values) 0.756 (active); (locus YJR075W, strain HOC1, hits give low values) 0.0797 (active); (locus YKL190W, strain CNB1, hits give low values) 0.046 (active). The normalized growth is, setting by setting: (locus YLR039C, strain RIC1, hits give low values) 0.06 (active); (locus YLR058C, strain SHM2 (second series), hits give low values) 0.0581 (active); (locus YLR085C, strain ARP6, hits give low values) 0.0974 (active); (locus YLR262C, strain YPT6, hits give low values) 0.138 (active); (locus YML094W, strain GIM5, hits give low values) 0.553 (active); (locus YMR219W, strain ESC1, hits give low values) 0.664 (active). Also, the normalized growth (locus YMR263W, strain SAP30, hits give low values) is 0.837 (active); the normalized growth (locus YNL153C, strain GIM3, hits give low values) was 0.125 (active); the normalized growth (locus YNL298W, strain CLA4 (second series), hits give low values) was 0.267 (active); the normalized growth (locus YNL322C, strain KRE1, hits give low values) was 1.03; the normalized growth (locus YNR030W, strain Alg12, hits give low values) was 0.729 (active); the normalized growth (locus YOL006C, strain TOP1, hits give low values) is 0.0699 (active). For the same molecule, the normalized growth is, setting by setting: (locus YPL055C, strain LGE1, hits give low values) 0.6 (active); (locus YPL241C, strain CIN2, hits give low values) 0.675 (active); (locus YPR135W, strain CTF4, hits give low values) 0.167 (active).
Turning to `O=C1c2ccccc2C(=O)C1(O)C1(O)C(=O)c2ccccc2C1=O`, the normalized growth was 1.04 under setting [1]; 1.04 (locus YHR079C, strain IRE1, hits give low values); 1.04 (locus YJL095W, strain BCK1, hits give low values); 0.953 (locus YJR066W, strain TOR1, hits give low values); 1.03 (locus YLR113W, strain HOG1, hits give low values); 0.984 (locus YNL183C, strain NPR1, hits give low values). Moreover, the normalized growth is, setting by setting: (locus YOR231W, strain MKK1, hits give low values) 1.05; (locus YPL256C, strain CLN2, hits give low values) 1.07.

(Values after PubChem BioAssay AID1159580 (chemical genetic matrix, 2015).)
